# GLP1R ag: activates the human GLP-1 receptor; Potency, µM (titrated, usually from 45.6 µM), inactives show top-dose activation, most hits filed as activators; P43220; HEK293 GLP-1R CRE-luciferase, luminescence, 4-6 h; cells express a hypersensitive GLP-1R form; 0.007% of 380,000 active; also: potency is read from the fitted curve at half-maximal effect; % of control where 0% means no effect
# TrxR1 inh: inhibitors of rat thioredoxin reductase 1. O89049. recombinant rTrxR1, NADPH fluorescence consumption, selenite substrate. Potency, µM (series often up to 114 µM), inactives show top-dose activity change, negative = inhibition, hits mostly inhibitors. 1% of 390,000 active; also: potency is read from the fitted curve at half-maximal effect; % is scaled to controls: 0 for no effect and ±100 for the full control effect; nearly all actives have a fitted effect of over 65% in size
# Target sequence (O89049 whole entry, looked up): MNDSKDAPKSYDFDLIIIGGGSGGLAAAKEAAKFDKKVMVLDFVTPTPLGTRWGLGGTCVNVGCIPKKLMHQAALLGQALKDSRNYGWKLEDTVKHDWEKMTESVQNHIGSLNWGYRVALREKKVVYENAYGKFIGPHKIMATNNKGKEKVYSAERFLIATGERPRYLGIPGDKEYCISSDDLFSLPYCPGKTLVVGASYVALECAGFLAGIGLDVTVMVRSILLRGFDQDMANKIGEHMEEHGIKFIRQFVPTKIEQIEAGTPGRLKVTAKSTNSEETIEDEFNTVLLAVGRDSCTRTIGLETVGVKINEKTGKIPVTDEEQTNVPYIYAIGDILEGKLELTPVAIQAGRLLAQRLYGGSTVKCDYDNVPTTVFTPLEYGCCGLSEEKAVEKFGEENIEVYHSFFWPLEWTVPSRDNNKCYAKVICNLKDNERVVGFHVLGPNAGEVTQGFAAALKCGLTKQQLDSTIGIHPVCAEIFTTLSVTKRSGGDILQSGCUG
#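 Rat TrxR1 (90 nM in the dispensed reagent) was pre-reduced with 400 uM NADPH for 5 min at room temperature, then incubated with compound for 15 min. After 400 uM selenite was added, NADPH fluorescence (Ex 340/Em 450 nm) was followed for 8 min.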
# GLP-1R inv ag: GLP-1 receptor (human) inverse agonism; P43220; HEK293 GLP-1R CRE-luciferase, luminescence, 24 h; GLP-1R form is constitutively active; Potency, µM (top dose mostly 38.3 µM), inactives show at the highest dose activity change, negative = inhibition, most hits filed as inhibitors; 1.6% of 410,000 active; AID 624417; also: potency is read from the fitted curve at half-maximal effect; % is scaled to controls: 0 for no effect and ±100 for the full control effect; nearly all actives have a fitted effect of over 55% in size
#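 Constitutively active GLP-1R drives a cAMP-responsive luciferase in stably transfected HEK293 cells; test compounds are added after overnight (12 h) attachment and left 24 hr, and signal loss in luminescence marks inhibition.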
# TrxR1 substrate: rat thioredoxin reductase 1 substrate activity. Potency, µM (doses to about 114 µM), for inactives: at the top dose activity change, negative = substrate turnover. O89049. 0.01% of 390,000 active. AID 588456. purified TrxR1 substrate turnover, NADPH consumption readout; also: potency is read from the fitted curve at half-maximal effect; % is scaled to controls: 0 for no effect and ±100 for the full control effect; nearly all actives have a fitted effect of over 50% in size
#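 Rat TrxR1, dispensed at 90 nM, was prereduced with 400 uM NADPH (final) for 5 min at ~22 deg C, then incubated with compound 15 min before 400 uM selenite. A first-read NADPH fluorescence drop versus no-compound background flagged substrates.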
# IDH1 R132H inh: inhibitors of human mutant IDH1 R132H; IDH1-R132H enzyme, NADPH consumption, diaphorase/resazurin fluorescence; Potency, µM (series often up to 76.6 µM), for inactives: at the highest dose activity change, negative = inhibition, most hits filed as inhibitors; 0.093% of 390,000 active; O75874; also: potency is read from the fitted curve at half-maximal effect; % is scaled to controls: 0 for no effect and ±100 for the full control effect; nearly all actives have a fitted effect of over 65% in size
#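 IDH1-R132H (0.5 ug/mL) preincubated 30 min with compound, then NADPH (0.016 mM) and alpha-KG (2 mM) added; 80 min at RT, pH 7.5. Remaining NADPH coupled via diaphorase/resazurin to fluorescence (540/590 nm); concentration-response curves normalized to no-enzyme control.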
# GLP1R cytotox: cytotoxic in the GLP-1 receptor inverse agonist counter-screen; HEK293 cAMP-luciferase reporter cells, luminescence, 24 h; Potency, µM (series often up to 38.3 µM), without a hit: at the highest dose activity change, negative = inhibition, actives largely listed as inhibitors; 0.13% of 410,000 active;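 also: loss of luciferase light is scored as toxicity; potency is read from the fitted curve at half-maximal effect; % is scaled to controls: 0 for no effect and ±100 for the full control effect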
#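 MLSMR compounds, 24 hr on cells at 37 deg C/5% CO2; luminescence after luciferase reagent (12 min RT). Inhibition counted as the undesired cytotoxic outcome.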
# IDH1 autofl: counter-screen for mutant IDH1 inhibitors: fluorescence interference. Resorufin detection reagent fluorescence interference, cell-free. 750 tested, under 10 active. inhibition of signal, % at 51.2 µM. shares compounds with IDH1 R132H inh;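 also: 0% = wells with normal resorufin and full inhibition = wells lacking resorufin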
# WT IDH1 inh: selectivity of mutant IDH1 inhibitors: human wild-type IDH1; shares compounds with IDH1 R132H inh; WT IDH1 enzyme, NADPH diaphorase/resazurin fluorescence; Potency, µM (top dose mostly 115 µM), without a hit: at the highest dose activity change, negative = inhibition, most hits filed as inhibitors; 9% of 750 active; AID 623995;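 also: potency is read from the fitted curve at half-maximal effect; 0% = full WT IDH1 enzyme control and full inhibition = no enzyme wells; nearly all actives have a fitted effect of over 55% in size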
# mIDH1 confirm: inhibits human mutant IDH1 enzyme in cherrypick confirmation. 83% of 750 active. shares compounds with IDH1 R132H inh. IDH1 R132H enzyme, NADPH diaphorase/resazurin fluorescence. Potency, µM (highest dose often 76.6 µM), without a hit: top-dose activity change, negative = inhibition, usual class: inhibitors. AID 624002; also: potency is read from the fitted curve at half-maximal effect; nearly all actives have a fitted effect of over 50% in size
# Active calls of the source: *; ? = inconclusive; . = no result shown; [ ] = remark or other dose. An excerpt weighted towards active compounds, which were near 2.7% of everything screened. Calls follow the shape of the dose curve; as a rule, active = well fitted curve in the direction sought with a large enough effect; inconclusive = small, poorly fitted or top-dose-only effect, or another doubt; inactive = no such curve, though single readings can be large; an effect the other way counts as inactive or inconclusive.
SMILES,GLP1R ag,TrxR1 inh,GLP-1R inv ag,TrxR1 substrate,IDH1 R132H inh,GLP1R cytotox,IDH1 autofl,WT IDH1 inh,mIDH1 confirm
NNC(=O)c1[nH]c2ccc(Br)cc2c1-c1ccccc1,11.4%,4.4%[57.1 µM],?,3.2%[57.1 µM],?,-17.0%,.,.,.
Cc1c(C)c2c(OCC(=O)O)cc3c(c2oc1=O)CCC(C)(C)O3,-1.8%,?,39.8%,622.0%,?,2.0%,0.7,?,17.8µM*
Cc1ccc(/C(=C\CN2CCCC2)c2cccc(/C=C/C(=O)O)n2)cc1,-3.1%,.,.,.,.,.,.,.,.
Cc1ccc(-c2nnc(Nc3ccc(F)cc3)c3ccccc23)cc1S(=O)(=O)NC(C)C,.,15.4%,8.9%,5.9%,?,0.4%,0.9,7.2%,?
COc1cc(C2C(C#N)=C(N)N(c3sc4c(c3C#N)CCCC4)C3=C2C(=O)CC(C)(C)C3)cc(OC)c1OC (stereo unspecified),-1.4%,-10.5%,31.9%,-6.5%,?,-10.6%,5.7,7.3%,7.94µM*
CCCCNC(=O)c1ccc2c(c1)N(CC)C(=O)c1ccccc1S2,.,-6.2%[57.1 µM],?,-4.4%[57.1 µM],5.4%,-3.6%,.,.,.
CC(C)CCSc1nc(N2CCOCC2)c2c(c1C#N)CC(C)(C)OC2,13.9%,23.2%[57.1 µM],0.0%,-1.2%[57.1 µM],16.5µM*,2.6%,-10.5,10.9%,7.94µM*
Cc1cc(C)cc(OCCSc2nc(-c3ccc(C(C)(C)C)cc3)nc3cc(=O)[nH]n23)c1,.,?,-3.5%,123.0%[57.1 µM],?,4.5%,-4.7,?,25.1µM*
O=C(NC1CCCCC1)C(c1ccccc1)N(Cc1ccco1)C(=O)Cn1cnc2ccccc21 (stereo unspecified),-16.6%,0.5%[57.1 µM],7.6%,-0.2%,11.7µM*,-3.3%,-1.8,-8.1%,6.31µM*
COc1ccc(CCNC(=O)c2cc(S(=O)(=O)N3CCCCCC3)ccc2OC)cc1OC,28.5%,-2.8%[57.1 µM],-25.3%,-4.1%[57.1 µM],-1.1%,-5.6%,.,.,.
CC(=O)Oc1ccc(C(=O)Nc2cccc(C(=O)c3ccc(C)c(C)c3)c2)cc1,2.3%,-3.4%,12.6µM*,-7.6%,?,?,1.4,2.1%,10µM*
CCOC(=O)c1cc(-c2ccncc2)nc2c1c(C)nn2-c1ccccn1,10.5%,-2.2%[57.1 µM],11.1%,12.5%[57.1 µM],?,-5.1%,-2.4,?,22.4µM*
CN(Cc1ccccc1)S(=O)(=O)c1nnc(NC(=O)c2cccc(Cl)c2)s1,.,15.8%,-13.5%,-1.9%,38.2%,-5.1%,.,.,.
O=S1(=O)CCOCCCN1Cc1cccc(Cl)c1,.,-0.6%,.,-4.3%,.,.,.,.,.
COc1ccccc1NC(=O)C1=C(C)Nc2nc(-c3ccco3)nn2C1c1ccccc1F (stereo unspecified),.,-34.3%,-2.9%,-9.6%,-9.5%,-1.4%,.,.,.
Cc1ccc(-n2c(O)c(C=Nc3ccccc3-c3n[nH]c(=S)[nH]c3=O)c3ccccc3c2=O)c(C)c1,11.7%,?,-11.0%,-7.0%,?,-20.5%,-4.6,79.4µM*,35.5µM*
O=c1cc(N2CCCCC2)c(-c2ccccc2)nn1Cc1c(Cl)cccc1Cl,-4.1%,8.7%[57.1 µM],?,2.9%[57.1 µM],20.7µM*,?,3.8,9.1%,14.1µM*
CC(=O)Oc1ccc(C(=O)[C@H]2[C@H]3C(=O)N(c4ccc(C)cc4C)C(=O)[C@H]3[C@@H]3C=CC=NN32)cc1,5.3%,-41.1%,15.4%,1.3%[57.1 µM],41.4µM*,19.9%,4.4,-10.7%,28.2µM*
c1ccc(CCSc2nccn2-c2ccccc2)cc1,6.7%,-3.4%,?,-2.6%,5.6%,3.7%,.,.,.
O=C(c1cc2ccccc2[nH]1)c1cc2cc(O)ccc2[nH]1,.,-9.6%,.,-3.2%,.,.,.,.,.
CNC(=O)/C(C#N)=C/c1c(N(Cc2ccccc2)Cc2ccccc2)nc2ccccn2c1=O,2.8%,-4.4%,-18.2%,-2.4%,52.1µM*,22.6%,-6.0,-1.1%,25.1µM*
C=C[C@]1(C)C[C@H]1[C@H](NP(=O)(c1ccccc1)c1ccccc1)c1ccccc1,-1.7%,-6.6%,-5.0%,-7.1%,-6.9%,1.5%,.,.,.
O=C1NC[C@H](Cc2ccccc2)N(C[C@H]2CCCN2C[C@H](Cc2ccccc2)N2C[C@H](Cc3ccccc3)N(CC3CCCCC3)C(=O)C2=O)C1=O,3.5%,21.0%,?,-5.0%,?,-27.6%,5.6,-4.5%,?
N=c1c(S(=O)(=O)c2ccccc2)cc2c(=O)n3ccccc3nc2n1CC1CCCO1 (stereo unspecified),3.0%,38.0%[57.1 µM],39.3%,110.9%,?,157.2%,-1.7,8.1%,35.5µM*
CCCn1c(C2CCCN2c2nc(-c3cccc(Br)c3)cs2)nc2ccccc21 (stereo unspecified),5.8%,14.0%[57.1 µM],?,-0.6%[57.1 µM],?,4.47µM*,5.0,-3.0%,25.1µM*
SMILES,GLP1R ag,TrxR1 inh,GLP-1R inv ag,TrxR1 substrate,IDH1 R132H inh,GLP1R cytotox,IDH1 autofl,WT IDH1 inh,mIDH1 confirm
O=C(Nc1ccccn1)C(=O)Nc1ccccn1,-0.3%,-2.4%,-23.9%,-7.3%,-1.5%,-16.0%,.,.,.
COc1cc(C2C(C#N)=C(N)N(N(C)C)C3=C2C(=O)CCC3)cc(OC)c1OC (stereo unspecified),10.4%,7.9%[57.1 µM],-13.6%,-0.7%,-12.2%,-14.0%,.,.,.
COc1ccc(NC(=O)c2c[nH]n3c(=O)cc(C4CCN(C(=O)OC(C)(C)C)CC4)nc23)cc1Cl,12.6%,13.1%,19.2%,1.7%,41.4µM*,-9.4%,-4.9,31.6µM*,20µM*
O=C(Nc1ccccc1)[C@@H]1CC=C[C@@H]2CCN(C3CC3)C(=O)[C@@H]21,.,23.6%,.,1.9%,.,.,.,.,.
COc1cc(OC)c(NC(=O)c2ccc3c(SCC(=O)O)c4c(nc3c2)CCCC4)cc1Cl,-2.4%,-8.2%,70.7%,-5.3%,?,-2.1%,8.0,-17.9%,28.2µM*
COc1ccc(-c2ccc(C(=O)C3CC3)cc2)cc1,6.4%,6.5%,7.9%,-1.5%,-8.2%,-3.6%,.,.,.
Cc1ccc(S(=O)(=O)c2c(Nc3cc(C)ccc3C)sc(C(=O)c3ccc4c(c3)OCO4)c2N)cc1,.,-4.8%[57.1 µM],?,-10.3%[57.1 µM],0.0%,-10.5%,.,.,.
